# RAD54 branch: RAD54 (human) branch migration inhibition | AID 602329 | RAD54 Holliday junction branch migration, FAM/BHQ fluorescence | actives 0.14% (n = 360,000) | inhibition, % at 10.4 µM;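 active = mean normalized replicate activity at least 40 and at least half of replicates scoring 40 or more; inconclusive = only one of the two criteria met; inactive = mean below 40 and under half of replicates reaching 40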;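 note: 0% = median of neutral control wells and 100% = median of positive control wells; inhibitors cause a drop in the FAM fluorescence signal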
# ABCB6 inh MLPCN: human ABCB6 transporter inhibition. K562-ABCB6 porphyrin accumulation, flow cytometry, 1 h; stronger effect = lower value. fluorescence ratio to DMSO, % at 10 µM. actives 0.19% (n = 360,000). Q9NP58;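 active = fluorescence ratio to DMSO below 75%, the collection mean minus 3 SD; inconclusive = too few cells collected in the well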;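 note: signal is porphyrin accumulated inside mitochondria; 100% equals median channel fluorescence of DMSO control wells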
# N-glyco inh: N-linked glycosylation inhibition; reporter increase, % at 12.5 µM; D54 ERlucT glycosylation luciferase reporter, 24 h; percent of 100 nM tunicamycin response; AID 588692; actives 0.23% (n = 360,000);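 active = mean luciferase reporter signal, scaled so untreated is 0 and the glycosylation-blocking control 100, at or above a set limit in every replicate; inconclusive = mean reaches the limit but not every replicate does; inactive = mean below the limit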;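 note: luciferase carries N-glycosylation sites so blocking glycosylation raises the light; 0% = median of neutral control wells and 100% = median of 100 nM tunicamycin wells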
# Vif imaging: HIV Vif inhibition; AID 602346; inhibition, % at 7.49 µM; HEK293T cells, Vif self-association by quenched fluorescence, imaging, 24 h; actives 0.35% (n = 340,000); in the data active = inhibition above about 50%, passing the limit was not always enough; inconclusive = no clear call, values can overlap the other calls; inactive = below about 31%
# Myeloid diff 2: compounds promoting myeloid differentiation; actives 1% (n = 360,000); ER-HoxA9 myeloid progenitors, lysozyme-GFP differentiation, flow cytometry; calls only at 10 µM;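 active = normalized GFP-positive differentiation at or above the plate's own cutoff, the solvent-only control mean plus 3 SD; inconclusive = no clear call, values can overlap the other calls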;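 note: cells exposed to compound for four days before flow analysis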
# * hit, by the source's call; i = inactive; ? = inconclusive; . = no result given; + = active, no number. Only some compounds are listed: those with a hit (about 1.6% of all), similar ones and a draw of the others.
SMILES,RAD54 branch,ABCB6 inh MLPCN,N-glyco inh,Vif imaging,Myeloid diff 2
O=C(CNC(=O)c1ccncc1)N/N=C/c1ccccn1,.,171,-3,59*,i
COc1ccc(NS(=O)(=O)c2ccc(N3CCOCC3)c(NC(=O)C(C)C)c2)cc1,3,91,3,-3,i
COc1ccc(-c2cc(NC(=O)c3cncn3-c3ccccc3)ccc2OC)cc1,6,102,-8,-4,+
COc1ccc(NC(=O)Cn2nnc(-c3ccccc3NC(=O)c3ccco3)n2)cc1,0,99,8,18,+
Cc1cc(C(=O)Nc2cccc3c2O[C@@H](CN(C)C(=O)Nc2ccccc2)[C@@H](C)CN([C@H](C)CO)C3=O)n(C)n1,1,.,.,.,.
O=C(C[C@@H]1CC[C@H]2[C@@H](COC[C@H](O)CN2C(=O)Nc2ccc(F)cc2)O1)NCCc1ccncc1,6,.,.,.,.
CN(CCc1ccccn1)Cc1ccc(Cl)cc1Cl,0,96,4,6,+
COCC(=O)N(C)C[C@H]1Oc2ncc(C#Cc3cccnc3)cc2C(=O)N([C@H](C)CO)C[C@H]1C,-1,.,.,.,.
Cc1ccc(Cl)cc1NC(=O)CC1NC2CCCCC2NC1=O (stereo unspecified),21,97,2,-19,+
O=C(Nc1ccc(S(=O)(=O)N2CCCCC2)cc1)C1CCN(C(=O)c2ccco2)CC1,4,94,-1,-6,+
CS(=O)(=O)c1ccc2nc(NC(=O)c3ccccc3)sc2c1,-5,99,-10,-3,i
CCOc1ccc2nc(NC(=S)N(C)C)sc2c1,-5,88,-11,-8,+
CN=c1sc2ccccc2n1CC(O)c1ccccc1 (stereo unspecified),.,93,2,1,i
Cc1ccc(C(=O)N[C@H](C(=O)Nc2sccc2C(N)=O)C(C)C)cc1,-3,95,1,-3,+
CCOc1ccc(NS(=O)(=O)c2ccc3c(c2)CCN3C(C)=O)cc1,-4,94,0,-11,+
O=C(COc1ccc([N+](=O)[O-])cc1)Nc1ccc(S(=O)(=O)N2CCOCC2)cc1,10,98,1,55*,i
Cc1cccc(-c2noc(CN(C(=O)c3c(-c4ccccc4Cl)noc3C)C(C)C)n2)c1,5,99,-7,-23,i
CN(C)c1ccc(N=Cc2ccco2)cc1,6,102,-12,-1,+
COc1ccc(S(=O)(=O)Nc2ccc3c(c2)C(=O)N([C@@H](C)CO)C[C@@H](C)[C@@H](CN(C)C(=O)CCCN(C)C)OCCCC[C@H](C)O3)cc1,-7,.,.,.,.
CCOc1nc(N2CCOCC2)nc(N2CCOCC2)n1,-18,235,-1,1,+
O=C(NC1CCCC1)c1ccc(COCC(F)(F)F)o1,.,103,4,?,i
COCCNC(=O)C[C@@H]1CC[C@H]2[C@H](COc3ccc(NC(C)=O)cc3C(=O)N2C)O1,1,.,.,.,.
COc1ccc(S(=O)(=O)N(C)C[C@@H]2Oc3ccc(NC(=O)C4CCCCC4)cc3CC(=O)N([C@H](C)CO)C[C@H]2C)cc1,-3,.,.,.,.
C[C@@H]1CN([C@@H](C)CO)C(=O)c2cc(C#CCc3ccccc3)cnc2O[C@@H]1CN(C)Cc1cccnc1,-5,.,.,.,.
COc1ccc(CN(C)C[C@@H]2Oc3ccc(NC(=O)Nc4ccc5c(c4)OCO5)cc3C(=O)N([C@@H](C)CO)C[C@H]2C)cc1,61*,.,.,.,.
SMILES,RAD54 branch,ABCB6 inh MLPCN,N-glyco inh,Vif imaging,Myeloid diff 2
CCCCSc1nn[nH]n1,0,93,1,52*,i
CCCCCN1C(=O)/C(=C/c2c(N3CCc4ccccc4C3)nc3ccccn3c2=O)SC1=S,-1,839,-7,-3,+
N#Cc1cccc(-c2ccc3c(c2)[C@H]2[C@H](CCN2S(=O)(=O)c2ccccc2F)[C@@H](CO)N3)c1,3,.,.,.,.
O=C(N=c1ccn(-c2nc3ccccc3nc2NS(=O)(=O)c2ccc(Cl)cc2)cc1)c1cccs1,.,140,0,82*,i
COc1cccc(-c2cc(NC=O)c3ncc(-c4cc(OC)c(OC)c(OC)c4)n3c2)c1,-8,101,18,77*,?
O=C(C[C@H]1C[C@@H]2c3cc(NC(=O)Nc4ccc(F)cc4)ccc3O[C@@H]2[C@@H](CO)O1)NC1CCCCC1,10,.,.,.,.
CC(=O)NCCN=Cc1sc2ccccc2c1O,1,89,2,14,i
CC[C@H]1OC(=O)[C@H](C)[C@@H](O[C@H]2C[C@@](C)(OC)[C@@H](O)[C@H](C)O2)[C@H](C)[C@@H](O[C@@H]2O[C@H](C)C[C@H](N(C)C)[C@H]2O)[C@](C)(O)C[C@@H](C)C(=O)[C@H](C)[C@@H](O)[C@]1(C)O,-7,96,3,-9,i
O=S(=O)(N=C1C=CC(=NS(=O)(=O)c2ccccc2)c2ccccc21)c1ccccc1,-6,142,3,3,+
O=C1NC(=S)S/C1=C/c1ccc(OC(=O)c2ccco2)cc1,-10,99,0,-1,+
CCNC(=O)C[C@H]1CC[C@H]2[C@H](COc3ccc(NC(=O)c4cccc(C(F)(F)F)c4)cc3C(=O)N2C)O1,0,.,.,.,.
CC1=CCC(C(=O)O)C(C(=O)Nc2cccnc2)C1 (stereo unspecified),.,100,3,51*,i
Cc1cc(C)nc(NS(=O)(=O)c2ccc(N)cc2)n1,5,105,2,2,i
CC#CCN1c2ccccc2[C@]23C[C@@H](C(=O)OC)N(C(=O)c4cc(C)oc4C)C2=NC(C(=O)OC)=C(C(=O)OC)[C@H]13,-7,99,33*,-1,i
Cc1ccc(S(=O)(=O)N2CCN(C(=O)c3c(-c4ccccc4)noc3C)CC2)cc1,-4,101,-3,52*,i
O=S(=O)(Nc1nc2ccccc2s1)c1ccc(Br)s1,3,92,0,-13,+
Cc1ccccc1/C=N/Nc1ccnc2cc(Cl)ccc12,0,94,-4,0,i
C[C@H]1CCCCO[C@H](CN(C)S(=O)(=O)c2ccccc2)[C@@H](C)CN([C@@H](C)CO)C(=O)c2cc(NC(=O)Nc3ccc(F)cc3)ccc2O1,6,.,.,.,.
COc1ccc(CNc2ccc(C)cc2)cc1Br,-7,98,-1,20,i
COc1ccc(CNC(=O)CN(Cc2ccc(Cl)cc2)S(=O)(=O)c2ccccc2)cc1,10,199,-2,-4,+
CCCN1C(=O)/C(=C/c2c(N3CCNC(=O)C3CC(=O)OCC)nc3c(C)cccn3c2=O)SC1=S (stereo unspecified),-156,311,-1,4,+
COC(=O)C[C@@H]1CC[C@H]2[C@@H](COC[C@H](O)CN2S(=O)(=O)c2ccccc2C)O1,2,.,.,.,.

# Screening results from PubChem BioAssay.
